Bioassay records (PubChem BioAssay)
This is a sample that favours compounds with a hit; in the whole collection about 2.9% have one here.
NadD inh = NadD (S. aureus) enzyme inhibition | inhibition, % at 20 µM | 360,000 compounds, 0.78% hits | AID 602399 | purified NadD enzyme, colorimetric absorbance read-out; in the data active means inhibition above about 26%
H9c2 protect = myocardial damage modulation in H9c2 cells | H9c2 cardiomyocytes, H2O2 injury protection, ATPLite, 2 h | AID 588492 | protection from H2O2 cell death, % at 20 µM | 360,000 compounds, 0.63% hits;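 active means compounds giving at least 50% protection of heart cells from peroxide-induced death in the single-dose screen, raw or plate-pattern-corrected value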;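 further: 0% = DMSO wells with peroxide and 100% = DMSO wells without peroxide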
PfG6PD inh = PfG6PD (Plasmodium falciparum) enzyme inhibition; PfGluPho enzyme, NADPH resazurin-diaphorase fluorescence; 350,000 compounds, 0.78% hits; inhibition, % at 20 µM;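 active means inhibition reaching at least a set limit at 20 µM in the primary screen, cut at about 59% in these data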;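 further: 0% = DMSO wells with substrate and 100% = DMSO wells lacking glucose-6-phosphate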
APOBEC3A inh = blocks human APOBEC3A ssDNA deamination; 330,000 compounds, 0.41% hits; inhibition, % at 20 µM; recombinant A3A, FAM/TAMRA ssDNA deamination fluorescence;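 active means at least 40% inhibition at 20 µM here, with at most 30% in a related deaminase screen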;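 further: plate controls were A3A with DMSO for no effect and wells lacking A3A enzyme for full effect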
Target sequence (P31941 whole entry, looked up): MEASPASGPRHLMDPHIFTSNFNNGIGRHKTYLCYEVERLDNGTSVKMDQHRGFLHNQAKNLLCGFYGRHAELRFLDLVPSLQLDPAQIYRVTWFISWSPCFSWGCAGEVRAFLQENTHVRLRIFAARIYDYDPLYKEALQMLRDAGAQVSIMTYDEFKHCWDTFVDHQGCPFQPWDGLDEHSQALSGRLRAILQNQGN
TAG inh = reduces triacylglycerol accumulation in H9c2 cells | inhibition, % at 12.5 µM | 230,000 compounds, 0.66% hits | Nile Red lipid (TAG) fluorescence; cells loaded with 200 µM oleic acid;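 active means pattern-corrected inhibition of lipid staining of at least 50% with the nuclear-stain viability signal not falling by more than 50%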;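 further: 0% = DMSO wells and 100% = triacsin C control wells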
APOBEC3G inh = blocks human APOBEC3G single-stranded DNA deamination. inhibition, % at 20 µM. recombinant A3G, ssDNA deamination FAM/TAMRA fluorescence. Q9HC16. 330,000 compounds, 0.28% hits;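 active means inhibition of at least 40% at 20 µM, with no more than 30% in the related APOBEC3A deaminase screen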;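 further: plate controls were DMSO wells with A3G for no effect and wells lacking A3G enzyme for full effect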
TAG conf = confirmation of triacylglycerol accumulation inhibitors; shares compounds with TAG inh; AID 651629; inhibition, % at 12.5 µM; 990 compounds, 71% hits; H9c2 lipid accumulation, Nile Red fluorescence; cells loaded with 200 µM oleic acid;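 active means mean inhibition across replicates of 40% or more; inactive means mean inhibition below 40%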;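 further: plate controls were DMSO only wells for no effect and Triacsin C treated wells for full effect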
Active calls of the source: *; · = no result given.

SMILES	NadD inh	H9c2 protect	PfG6PD inh	APOBEC3A inh	TAG inh	APOBEC3G inh	TAG conf
COc1ccc(C(O)c2nc(-c3ccc(OC)c(OC)c3)cs2)cc1 (stereo unspecified)	2.1	-4.6	·	·	-51.1	·	·
O=C/C(=C\Nc1ccc(Cl)cn1)c1nc2ccccc2o1	-2.3	4.4	-7.8	0.5	-12.7	-2.7	·
N/C(=N\OC(=O)Cc1ccc([N+](=O)[O-])cc1)c1cccc(Br)c1	-9.9	-5.7	23.7	0.2	7.5	-4.5	·
C[C@H]1CN([C@@H](C)CO)C(=O)c2cc(NC(=O)Nc3cccc4ccccc34)ccc2O[C@@H]1CN(C)Cc1ccc(-c2ccccc2)cc1	27.4	-11.2	8.0	-0.1	71.6*	9.3	70.5*
COc1ccc(NC(=O)C2(C)Cc3c(-c4cccc(C(N)=O)c4)ccnc3O2)cc1 (stereo unspecified)	-4.3	24.3	·	·	60.8*	·	53.1*
CCC(C)(C)NC(=O)C(c1cccn1C)N(Cc1ccc(OC)cc1)C(=O)Cn1nnc2ccccc21 (stereo unspecified)	-4.3	-12.4	-11.0	4.9	66.7*	0.5	50.2*
Cn1nnc2c[n+](CC(=O)c3ccc4ccccc4c3)cc(Br)c21	1.0	3.0	8.1	7.3	6.5	0.8	·
Cc1ccc2nc3c(cc(C(=O)NCc4ccco4)c(=N)n3Cc3ccco3)c(=O)n2c1	18.6	9.7	27.6	94.5	-3.2	88.8	·
O=C(C[C@H]1C[C@H](C(=O)N2CCOCC2)[C@@]2(CCC3CCCC3)c3[nH]c4cc(-c5ccco5)ccc4c3CCN2C1=O)NCC12CC3CC(CC(C3)C1)C2	24.3	-10.6	5.8	-2.3	61.6*	-1.5	76.6*
O=C(Cc1coc2ccc3ccccc3c12)Nc1nccs1	0.3	-10.1	-18.5	-7.0	51.8*	-8.2	43.1*
Cc1cccc2sc(NC(=O)C3CCCN(S(=O)(=O)c4cccc5nonc45)C3)nc12 (stereo unspecified)	14.3	10.8	9.8	-4.9	53.7*	-7.3	74.2*
Fc1cccc(/C=N/Nc2cc(N3CCOCC3)ncn2)c1	0.5	-7.2	-9.2	-2.6	60.0*	-4.4	29.4
C#CCN(C[C@@H]1[C@@H](OC(=O)NCc2ccco2)[C@@H](OC(=O)NCc2ccco2)CN(C(=O)OC(C)C)N1C(=O)OC(C)C)S(=O)(=O)c1ccc(C)cc1	-0.8	2.9	7.3	·	55.5*	·	61.7*
O=C(CN1C(=O)CS/C1=C\c1nc(-c2ccc(Cl)cc2)cs1)Nc1cccnc1Cl	4.2	-11.0	-4.9	-1.7	-4.6	-7.3	·
O=C(NC1CCc2ccccc21)c1cc(COc2cncc(Cl)c2)on1 (stereo unspecified)	-2.4	-7.7	9.6	1.9	-2.1	1.1	·
COCCN1Cc2cccc(C(=O)Nc3cccc(-c4nc5ccccc5[nH]4)c3)c2C1=O	-8.8	54.1*	-10.0	7.0	79.7*	10.9	89.3*
O=C(c1noc2c1CCCC2)N1CCCC(N2CCN(c3ccccc3F)CC2)C1 (stereo unspecified)	2.3	-1.4	9.4	-3.4	·	1.0	·
CN(C)N1C(N)=C(C#N)C(c2cccc([N+](=O)[O-])c2)C2=C1CC(C)(C)CC2=O (stereo unspecified)	-7.6	0.6	20.1	-3.5	·	-6.3	·
COc1cc(N(Cc2ccccc2)Cc2ccccc2)c2ncn(C(C)C)c2c1	4.4	-8.3	29.3	-5.7	2.6	-6.8	·
Cc1ccccc1SCC(=O)OCC(=O)NCc1ccccc1	0.5	1.4	-0.1	-2.3	-17.2	-5.8	·
COC(=O)c1cc(NC(=O)c2c(Cl)nc3sccn23)cc(C(=O)OC)c1	9.1	-12.0	2.7	-0.7	69.7*	-4.7	87.0*
C[C@@H]1CN([C@@H](C)CO)C(=O)c2cccc(NC(=O)Nc3ccc(F)cc3)c2O[C@@H]1CN(C)Cc1ccc(Oc2ccccc2)cc1	5.8	-5.4	7.4	-0.3	72.8*	-4.6	80.7*
O=C(COC(=O)Cc1n[nH]c(=O)c2ccccc12)NNC(=O)c1ccccc1	-2.5	49.6	4.1	-2.0	-5.6	-12.0	·
O=C(c1ccc(F)cc1)C1CCN(C(=O)NC2CCCCC2)CC1	-5.1	-0.7	-6.3	2.0	50.1*	1.1	29.0
Cc1ccc(S(=O)(=O)Nc2cc3c4c(c2)CCC(=O)N4CCC3)cc1	-3.6	-7.9	-7.6	-2.6	-16.5	-10.3	·
CCOc1cc2c(cc1O)CCC1C2CCC2(C)C(O)CCC12 (stereo unspecified)	2.3	2.8	-4.7	·	73.0*	·	57.4*
